“And” between values parts separate entries of the source, which are not always exact repeats. Identical values can stand only once. The source made the active and inactive calls. Rule for the calls: active = hit-call score of the fitted dose curve at least 0.9, where 1 is the maximum; inactive = score below 0.9.
What follows are molecules tested on KRT18 (gene 3875) (assay: BSK_BE3C_Keratin818: BioMAP Diversity Plus: BE3C Assay for Keratin 818 Biomarker Activity (AID 2284282)). Details: primary human bronchial epithelial cells.
Procedure, shortened: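 Keratin 8/18 levels, detected by ELISA, served as the endpoint after 24 h chemical exposure of primary human bronchial epithelial cells. Gain of signal relative to DMSO negative control defined activity.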

SMILES | outcome | AC50
O=C(O)C(F)(F)C(F)(F)C(F)(F)C(F)(F)C(F)(F)C(F)(F)C(F)F | inactive | –
C=CC(=O)OCC(F)(F)C(F)(F)C(F)(F)COC(=O)C=C | inactive | –
COC(F)(C(F)F)C(F)(F)F (stereo not drawn) | inactive | –
O=S(=O)(O)CCC(F)(F)C(F)(F)C(F)(F)C(F)(F)F | inactive | –
NC(=O)C(F)(F)C(F)(F)C(F)(F)C(F)F | inactive | –
CCN=C1C=CC(=C(c2ccc(N(CC)CC)cc2)c2ccc(N(CC)CC)cc2)c2ccccc21 | – | 1.61 µM (active) and 1.51 µM (active)
OCCCC(F)(F)C(F)(F)C(F)(F)C(F)(F)C(F)(F)C(F)(F)C(F)(F)C(F)(F)F | – | 39.6 µM (active) and 42.8 µM (active)
FC(F)(F)C(F)(F)C(F)(F)C(F)(F)C(F)(F)C(F)(F)CC[Si](Cl)(Cl)Cl | inactive | –
OCC(O)CC(F)(F)C(F)(F)C(F)(F)C(F)(F)F (stereo not drawn) | inactive | –
OCC(F)(F)C(F)(F)C(F)(F)C(F)(F)C(F)(F)C(F)(F)C(F)(F)C(F)(F)CO | inactive | –
C=CC(=O)OCCC(F)(F)C(F)(F)C(F)(F)C(F)(F)F | inactive | –
FC(F)(F)C(F)(F)C(F)(F)CC1CO1 (stereo not drawn) | inactive | –
NC(=O)C(F)(F)C(F)(F)C(F)(F)C(F)(F)C(F)(F)C(F)(F)C(F)(F)F | inactive | –
NC(=O)C(F)(F)C(F)(F)C(F)(F)C(F)(F)C(N)=O | inactive | –
O=C(O)CCC(F)(F)C(F)(F)C(F)(F)C(F)(F)C(F)(F)C(F)(F)C(F)(F)F | inactive | –
OCC(F)(F)C(F)(F)C(F)(F)CO | inactive | –
NC(=O)C(F)(F)C(F)(F)C(F)(F)F | inactive | –
CN(C(=O)C(F)(F)C(F)(F)C(F)(F)F)[Si](C)(C)C | inactive | –
C[Si](Cl)(Cl)CCC(F)(F)C(F)(F)C(F)(F)C(F)(F)C(F)(F)C(F)(F)F | inactive | –
O=C(O)C(F)(F)C(F)(F)C(F)(F)OC(F)(F)F | inactive | –
NCC(F)(F)C(F)(F)C(F)(F)C(F)(F)C(F)(F)C(F)(F)C(F)(F)C(F)(F)F | inactive | –
CCOC(=O)CC(=O)C(F)(F)C(F)(F)F | inactive | –
O=S(=O)(OCC(F)(F)F)C(F)(F)C(F)(F)C(F)(F)C(F)(F)F | inactive | –

From PubChem BioAssay (EPA / NIEHS)
